# Results published in the supplement of paper PMC3334620.
# Over roughly 33,000 sequences, “E-score (-0.5 to 0.5)” has its median near -0.015; the highest 2% begin near 0.3. The sample as a whole holds a higher share of the highest values than the screen did.
# Biological target: T1, Abf1 (UniProt P14164)
# T1 sequence: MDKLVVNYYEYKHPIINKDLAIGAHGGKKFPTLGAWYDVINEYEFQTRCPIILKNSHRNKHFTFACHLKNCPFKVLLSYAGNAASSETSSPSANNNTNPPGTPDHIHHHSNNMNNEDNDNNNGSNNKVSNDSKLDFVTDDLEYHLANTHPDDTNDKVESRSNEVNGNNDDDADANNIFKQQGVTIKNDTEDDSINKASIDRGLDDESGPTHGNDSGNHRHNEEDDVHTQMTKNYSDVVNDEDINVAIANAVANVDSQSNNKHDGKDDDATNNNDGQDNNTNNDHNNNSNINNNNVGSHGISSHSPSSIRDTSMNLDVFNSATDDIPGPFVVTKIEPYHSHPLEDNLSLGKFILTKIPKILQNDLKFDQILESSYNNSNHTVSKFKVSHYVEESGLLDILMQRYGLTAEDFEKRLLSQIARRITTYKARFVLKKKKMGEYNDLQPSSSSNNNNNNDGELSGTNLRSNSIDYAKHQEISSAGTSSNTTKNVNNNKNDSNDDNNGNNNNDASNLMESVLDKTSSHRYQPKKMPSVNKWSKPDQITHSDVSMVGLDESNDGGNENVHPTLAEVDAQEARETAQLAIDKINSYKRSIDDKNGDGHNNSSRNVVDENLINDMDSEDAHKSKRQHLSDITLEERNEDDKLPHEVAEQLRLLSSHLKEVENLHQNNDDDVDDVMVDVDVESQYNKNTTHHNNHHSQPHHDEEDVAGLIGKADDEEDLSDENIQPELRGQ
# Assay: PBM E-score (8-mer binding enrichment) (E-score (-0.5 to 0.5)); higher = stronger / more preferred TF binding
# Settings: protein concentration: 200 nM; construct: GST-full length
# Method in brief: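 The E-score, a modified Wilcoxon-Mann-Whitney statistic, was computed by the Universal PBM Analysis Suite for every ungapped eight-base word pooled with its reverse complement. Scans behind it were normalised with masliner after bound GST-tagged yeast transcription factors were detected with fluorescent anti-GST. The proteins, at about 100-200 nM, had been applied to universal all-10-mer Agilent arrays made double-stranded by primer extension.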
row,Sequence,PBM E-score
1,GCGTACAC,0.0451
2,CATCATGG,0.101
3,AACTCCTG,-0.177
4,CCGTGTCA,0.268
5,CGAAGCCG,-0.0718
6,ATGATAAA,0.406
7,TGACAAAA,0.304
8,AATCACTG,0.204
9,ACCACTAA,-0.0853
10,TGCGTACA,0.0613
11,CGCGTGAG,0.00035
12,GGTCGCAA,-0.0813
13,GCTCACTA,0.0163
14,GTAGTGAC,0.35
15,GAATTAAA,0.00779
16,ACTCTGAT,0.043
17,AATGTCGA,0.146
18,AGGACAAA,0.121
19,CCGGGTGA,0.12
20,AGTGATCC,0.189
21,GCCATTAA,0.0468
22,GGACATAA,-0.032
23,ATCGTATC,0.242
24,ACGTCACT,0.39
25,CGAGCAAA,0.179

row,Sequence,PBM E-score
1,CACGTCAA,0.0325
2,CGTACAAA,0.408
3,GCCGTGCA,0.223
4,CACGACAC,0.296
5,AACGGACC,-0.168
6,ACGACAGG,0.05
7,CGGTCAAC,0.0203
8,ACCGTTTG,0.103
9,CGGATATA,0.185
10,GCAACTCC,-0.257
11,TACAGCCA,-0.224
12,AGGCGTTC,-0.191
13,AGATCAAG,0.112
14,AGACCCCG,-0.0859
15,CTTATGTC,0.00318
16,AGATATCA,0.3
17,AGTCACTC,0.232
18,CACGATTA,0.247
19,GGTGATGA,0.34
20,GCATACGA,0.0403
21,TGTGATAA,0.297
22,TATGATCA,0.309
23,AACACTGA,-0.142
24,ATTCTATC,0.127
25,ACGAATGA,0.304

row,Sequence,PBM E-score
1,CGCCGTTA,0.14
2,CACACGAA,0.341
3,CGATGACC,0.206
4,AATGACCA,0.256
5,GCAGGCAC,-0.145
6,ACGAACGA,0.314
7,GCCATAGA,-0.126
8,AGAGAAGA,0.0299
9,ATATAAAG,0.146
10,TCGTAAGA,0.154
11,ATATGATA,0.316
12,CTTGTCAA,0.0838
13,GGTGACCA,0.0526
14,CCGGGCCG,-0.129
15,CCCGGCCA,-0.267
16,CGGGCGCC,-0.053
17,CCGGAAGA,0.0618
18,AGATCACT,0.437
19,CGCGTGAC,0.303
20,CACGGCAA,0.219
21,CTTTCGTA,0.376
22,ATCATTCC,0.25
23,AGTTTATA,0.0788
24,AGGTTTCG,-0.199
25,ATCGTATA,0.326

row,Sequence,PBM E-score
1,AAGGAACC,-0.053
2,TCGTTCAA,0.357
3,AACCGTGC,0.306
4,GCATATGA,0.028
5,CAGTCCAA,-0.177
6,CCTGCGTC,-0.22
7,AGACAGTG,-0.0919
8,AATTTCAT,0.134
9,GCGCGCGC,0.197
10,AATGTACG,0.192
11,AAACGATT,0.292
12,AACCACAT,0.182
13,ACGAAAGC,0.356
14,AATACGAT,0.276
15,ACACCAAT,0.0514
16,AAGATAGG,-0.151
17,GCACGAGA,0.178
18,ACGAAACT,0.336
19,AACCGTGG,-5e-05
20,GCACCCAA,-0.239
21,AAATCGTA,0.267
22,CGTGAGTC,0.0135
23,ACTAAGTG,0.108
24,CGATATCC,0.17
25,CTGTGATA,0.201

row,Sequence,PBM E-score
1,CTTGCATA,0.0552
2,ATCCGGGC,-0.197
3,ATCGTGAC,0.255
4,GTACGATA,0.259
5,AGTGATAC,0.385
6,ATACGGGG,0.172
7,ACAGACGA,0.236
8,ACCATTTA,0.0343
9,CGTAATAG,0.112
10,GCGTGTGA,-0.00541
11,CGAGGATC,0.101
12,CTCACTCA,0.0709
13,CGTATAAG,0.349
14,AGATGACC,0.132
15,AATCATCA,0.317
16,CACGTCAG,0.0977
17,AGCTTGAC,-0.245
18,CTGTCACA,0.138
19,GTGACAAA,0.412
20,GTCGTATA,0.402
21,ATCGTCAA,0.342
22,CACATCAC,0.244
23,CACTATGA,-0.138
24,TGGGATAA,-0.0897
25,AGTCCCCG,-0.265

row,Sequence,PBM E-score
1,GGACCGCA,-0.155
2,ACCGTTGC,0.0812
3,ATACGACC,0.239
4,CTCGAGGC,-0.193
5,ATGACATA,0.401
6,TAATGAAA,0.12
7,ATTACGAA,0.281
8,AATGATAT,0.436
9,GATGATTA,0.263
10,AGTGTCAT,0.21
11,ACCACCTA,-0.168
12,ATCATCGC,0.301
13,CCGTGAAA,0.381
14,GGGATACA,-0.0572
15,CAAGTTGA,-0.187
16,ACACAAAC,0.0247
17,CGAGTTAG,0.148
18,GACGATAA,0.363
19,ATGACTGA,-0.0877
20,ATATACGC,0.146
21,CTACGACA,0.263
22,ATGTACGA,0.444
23,CCACGACA,0.0558
24,CTGGACCC,-0.279
25,AGTCCACC,-0.0728

row,Sequence,PBM E-score
1,GTATATCA,0.386
2,TCAGTAGA,-0.0357
3,CTACGAAG,0.215
4,CACGGCTA,0.307
5,GAGCACTA,0.0823
6,ATCACGCA,0.272
7,CAACCTAC,-0.122
8,TAGTATAA,0.269
9,ACGTGCAA,0.21
10,CTCATTTA,0.0543
11,CACGGCGC,0.139
12,CTGATGAC,0.203
13,GCTTGCGA,0.0664
14,ACCGTAGG,0.0666
15,CCGACGAA,0.205
16,GATCTTGC,0.0639
17,ATTTATAA,0.176
18,CCAGCACA,-0.0686
19,ACGGCGCT,0.09
20,GGCCGTAC,0.367
21,ACCGACAA,0.115
22,GGATGACA,0.253
23,CAGTGAGA,0.0837
24,CCTGTGTC,-0.275
25,AATGAACT,-0.177

row,Sequence,PBM E-score
1,GTTCTGTA,-0.0186
2,ACGTATAA,0.304
3,AGGCCTTG,-0.302
4,GCGATACA,0.139
5,CGTTATCA,0.205
6,CGTGTCAC,0.327
7,CCGAACTA,-0.143
8,AGGTATAG,-0.1
9,ACGATATG,0.304
10,ATCGTCGC,0.362
11,CATCACAC,0.141
12,AGAAGACT,-0.0993
13,GGGTCATA,-0.0763
14,TGATGAAA,0.0461
15,AAGGGTTA,0.0193
16,CTTTATCC,-0.0621
17,GCGCCGTA,0.291
18,GAAATTCC,-0.102
19,AATCTGCA,-0.185
20,CTGCACGA,0.303
21,ATCATTTG,0.276
22,CCCCAACG,-0.0545
23,GAAGGGTC,-0.227
24,GAGCCCCC,-0.283
25,GAGACGAA,0.0822

row,Sequence,PBM E-score
1,GCTTCGGA,0.0157
2,ATCGCGAT,0.411
3,CTGATAAA,0.112
4,CACCGTAG,0.0588
5,AGTACGGA,0.118
6,CCTGTCTC,-0.123
7,CGAACCAA,0.0494
8,CGACGAAA,0.363
9,GCACCGTA,0.0841
10,ATCCACAC,-0.103
11,ACGATGAT,0.322
12,TCTGATAA,0.134
13,AATGCCTA,-0.212
14,CAGCAGGA,-0.0545
15,CTCGTACA,0.342
16,AGTCGTGC,0.0998
17,ATCGTTTG,0.298
18,GTATGATA,0.327
19,GCGGACGA,0.276
20,ATCAGCGA,-0.0614
21,AGCACGGC,0.0922
22,GGGACGAA,0.0455
23,GAACGACA,0.296
